# KB-V1 MDR tox = kills drug-selected multidrug resistant KB-V1 cells | KB-V1 MDR cells viability, CellTiter-Glo, 72 h | Potency, µM (series often up to 46.1 µM), actives largely listed as cytotoxic | 400,000 tested, 3.4% active; note: % is set by controls: 0 for no effect and ±100 for the full control effect; nearly all actives have a fitted effect of over 60% in size
#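 Drug-selected KB-V1 cells, grown in DMEM lacking phenol red with 10% FBS, receive compound titrations; after three days at 37 degrees C, surviving cell ATP is quantified by CellTiter-Glo luminescence and responses normalized and curve-fitted.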
# HT1080NT lethal = kills 2HG-producing HT-1080-NT fibrosarcoma cells. HT-1080-NT fibrosarcoma viability, CellTiter-Glo ATP luminescence, 48 h. Potency, µM (highest dose often 46.1 µM), for the others: top-dose activity, negative = less viability, actives largely listed as cytotoxic. 360,000 tested, 1.6% active;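 note: NT is the 2HG producing partner of a matched IDH1 knockdown line; 0% = DMSO-treated cells and -100% = media-only wells without cells; nearly all actives have a fitted effect of over 55% in size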
#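 Viability by CellTiter-Glo luminescence after 48 h compound exposure at 37C of HT-1080-NT cells (750/well, RPMI, 5% FBS). % activity scaled between DMSO wells and medium-only wells, then curve-fitted and categorized by curve class.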
# HT1080 IDH1KD tx = toxicity to HT-1080 IDH1 knockdown cells (counter line) | 360,000 tested, 2% active | HT-1080 IDH1 knockdown viability, ATP luminescence, 48 h | Potency, µM (doses to about 46.1 µM), for inactives: at the top dose activity, negative = toxicity, hits mostly cytotoxic;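 note: 0% = DMSO wells and -100% = cell-free medium wells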
#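 % activity derives from luminescence (CellTiter-Glo), normalised to DMSO and no-cell wells. HT-1080-IDH1KD cells, 750/well, had 48 h compound exposure at 37 °C.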
# ATXN viability = cell viability loss in ATXN counter-screen; 400,000 tested, 0.49% active; S2 cells (HEK-293 line with an ATXN2-luciferase reporter) viability, CellTiter-Fluor protease fluorescence, 24 h; AID 651635; Potency, µM (highest dose often 56.7 µM), hits mostly cytotoxic; note: nearly all actives have a fitted effect of over 40% in size
# KB-3-1 tox = kills parental KB-3-1 adenocarcinoma cells | KB-3-1 viability, CellTiter-Glo ATP luminescence, 72 h | AID 1347075 | 400,000 tested, 1.4% active | Potency, µM (doses to about 46.1 µM), usual class: cytotoxic; note: % is set by controls: 0 for no effect and ±100 for the full control effect; nearly all actives have a fitted effect of over 60% in size
#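 Using CellTiter-Glo luminescence, growth of non-resistant KB-3-1 adenocarcinoma cells is assessed 72 h after pin-tool compound addition at 37 °C. Normalized responses across the concentration series yield fitted curves.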
# ATXN2 expr inh = inhibitors of ATXN2 expression; 360,000 tested, 0.72% active; Potency, µM (series often up to 57 µM), inactives show at the top dose activity change, negative = inhibition, most hits filed as inhibitors; AID 1745845; HEK-293 ATXN2-luciferase reporter, luminescence, 24 h; note: % is set by controls: 0 for no effect and ±100 for the full control effect; nearly all actives have a fitted effect of over 55% in size
#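 qHTS (up to 57 uM final) was run with 24 h compound exposure of reporter cells at 37 °C. Each well was multiplexed: SteadyGlo luminescence measured ATXN2-luciferase expression after a fluorogenic Gly-Phe-AFC viability readout (25 uM final).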
# Numbers without * were called inactive; i = inactive; ? = inconclusive; / = no result shown; [ ] = another dose, or the depositor's remark. Hits are enriched below; roughly 6.2% of the tested compounds scored in any of these assays. Calls come from the whole dose curve; as a rule, active = well fitted curve in the direction sought with a large enough effect; inconclusive = small, poorly fitted or top-dose-only effect, or another doubt; inactive = no such curve, though single readings can be large; an effect the other way counts as inactive or inconclusive. Potency is the fitted concentration of half-maximal effect.
SMILES,KB-V1 MDR tox,HT1080NT lethal,HT1080 IDH1KD tx,ATXN viability,KB-3-1 tox,ATXN2 expr inh
O=C(Nc1ccc(F)c(Cl)c1)N(Cc1ccc2c(c1)OCO2)C1CCN(Cc2ccccc2)CC1,i,/,/,?,i,?
Cc1nc2c(-c3ccccc3)c(C)nn2c(C)c1CCC(=O)N1CCC2(CC1)OCCO2,13µM*,10%,3%,i,i,-7%
COC(=O)[C@H]1[C@@H](OC(=O)c2ccccc2)C[C@@H]2CC[C@H]1N2C,/,/,/,i,/,/
CCCC(=O)Nc1cc(C(=O)N2CCC3(CC2)OCCO3)ccc1S(=O)(=O)c1ccc(C)cc1,10µM*,4%,-2%,i,i,-6%
CCOC(=O)C(C)Oc1cc(C)cc2oc(=O)c3c(c12)CCCC3 (stereo not drawn),10µM*,-1%,-8%,i,i,59%
C[C@@H]1O[C@@H](O[C@@H]2C=C3CC[C@@H]4C(CC[C@]5(C)[C@@H](c6ccc(=O)oc6)CC[C@]45O)[C@@]3(C)CC2)[C@H](O)[C@H](O)[C@H]1O (stereo partly drawn),0.026µM*,0.018µM*,0.0046µM*,?,?,-75%
NC(Cc1ccccc1)c1csc(Nc2ccccn2)n1 (stereo not drawn),i,?,?,?,i,-21%
CCOC(=O)c1c(-n2c(C)cc(C=C3C(=O)NC(=S)NC3=O)c2C)sc2c1CCCC2,i,?,?,22µM*,?,20µM*
CCN(CC)C(=O)[C@@H]1C=C2c3cccc4[nH]cc(c34)C[C@H]2N(C)C1,/,/,/,?,/,-17%[222 µM]
C[C@H]1CN([C@@H](C)CO)C(=O)c2cccc(NC(=O)c3ccc(-c4nccs4)cc3)c2O[C@@H]1CN(C)C(=O)Nc1cccc2ccccc12,i,-8%,-10%,i,i,-2%
C=CCn1c(O)c(C(CC)=Nc2ccc(NC(C)=O)cc2)c(=O)[nH]c1=O,i,1%,13%,i,i,-5%
CC(Cc1ccccc1)NCCCCl (stereo not drawn),/,/,/,i,/,-8%
Cc1cccc(N=C2c3cc([N+](=O)[O-])ccc3-c3c2cc([N+](=O)[O-])cc3[N+](=O)[O-])c1,?,-3%,-13%,?,15µM*,?
CCOC(=O)[C@]12Cc3cc(OC)ccc3[C@H]1N(C1CCCCC1)C(=O)c1cc(OC)ccc12,?,23µM*,18µM*,13µM*,16µM*,20µM*
CCOc1ccc(-c2cc(C)[n+](CCc3ccc(OC)c(OC)c3)c(-c3ccc(OCC)cc3)c2)cc1,i,21µM*,16µM*,?,5.8µM*,?
Cc1c(N)nc([C@H](CC(N)=O)NC[C@@H](N)C(N)=O)nc1C(=O)N[C@H](C(=O)N[C@@H](C)[C@H](O)[C@@H](C)C(=O)N[C@@H](C(=O)NCCc1nc(-c2nc(C(=O)NCCC[S+](C)C)cs2)cs1)[C@@H](C)O)C(O[C@H]1O[C@H](CO)[C@H](O)[C@@H](O)[C@@H]1O[C@H]1O[C@H](CO)[C@@H](O)[C@H](OC(N)=O)[C@H]1O)c1cnc[nH]1 (stereo partly drawn),/,/,/,/,/,14µM*
COc1ccc(CN2Cc3cnnn3-c3ccccc3C2C)cc1 (stereo not drawn),?,-24%,?,?,13µM*,-14%
CC(=O)NCCc1c[nH]c2ccccc12,i,0%,7%,i,i,7%
N=c1c2c(n(Cc3ccc(Cl)cc3Cl)c3c1CCC3)CCCC2,i,21µM*,15µM*,i,?,?
CC(C)(O)C=CC(=O)[C@](C)(O)[C@H]1[C@H](O)C[C@]2(C)[C@@H]3CC=C4[C@@H](C=C(O)C(=O)C4(C)C)[C@]3(C)C(=O)C[C@@]12C,/,/,/,/,/,1.5µM*
C[N+](C)(C)CCCCCCCCCC[N+](C)(C)C,i,?,14%,i,i,6%
Cc1c(C=O)c2ccccc2n1Cc1ccc([N+](=O)[O-])cc1,10µM*,-16%,-24%,i,i,-12%
CC(C)(C)c1cc(C=C(C#N)C#N)cc(Br)c1O,/,/,/,/,/,27µM*
CCCCOC(=O)n1c(=O)oc2ccc(S(=O)(=O)N3CCCCC3)cc21,i,-17%,?,i,?,-14%
CNCCCN1c2ccccc2CCc2ccccc21,?,?,?,?,i,?
SMILES,KB-V1 MDR tox,HT1080NT lethal,HT1080 IDH1KD tx,ATXN viability,KB-3-1 tox,ATXN2 expr inh
CCOP(=O)(OCC)C(Nc1cccc(C(F)(F)F)c1)c1ccc(C)cc1 (stereo not drawn),?,?,?,i,?,-25%
Cc1nc2cc(F)ccc2n1C1CCN(Cc2nnnn2CCc2ccccc2)CC1,12µM*,-23%,-17%,i,i,-14%
N=c1c2c(-c3ccccc3)c(-c3ccccc3)n(Cc3ccccc3)c2ncn1C1CCC(O)CC1 (stereo not drawn),/,/,/,/,/,24µM*
COc1cccc(C(O)c2nc(-c3ccncc3)cs2)c1 (stereo not drawn),?,?,-18%,i,i,-4%
O[C@H]1CCCC[C@H]1N1CCC(c2ccccc2)CC1,/,/,/,i,/,/
CCS(=O)(=O)N1Cc2cc(C(=O)N(C)C)nc(-c3cccc(-c4ccc(F)cc4)c3)c2[C@@H]1CCO,i,1%,-1%,i,i,3%
CCOC(=O)C1(c2ccccc2)CCN(CCc2ccc(N)cc2)CC1,/,/,/,i,/,-4%
O=C(CSc1nc(-c2ccccc2)c(-c2ccccc2)[nH]1)Nc1nccs1,i,?,?,?,i,?
C=CCN1C(=O)C2(C(C(=O)OC)=C(N)Oc3c2c(=O)oc2ccccc32)c2ccccc21 (stereo not drawn),i,/,/,/,?,/
CCCC12CN3CC(C)(CN(C1)C3c1c(C)[nH]c(=O)[nH]c1=O)C2=O (stereo not drawn),i,/,/,i,i,8%
CCC(=C(c1ccc(O)cc1)c1ccc(OCCN(C)C)cc1)c1ccccc1,i,0%,0%,i,i,-1%
Cc1cc2c(s1)NC(=O)CN=C2c1cccs1,i,-2%,5%,i,i,2%
Cc1cc(O)c2c(c1)C(=O)C13C(=C2O)C(=O)[C@H]2[C@@H](O)[C@@H]1[C@H]1[C@H](O)[C@@H]3C(=O)C3=C(O)c4c(O)cc(C)cc4C(=O)C312 (stereo partly drawn),i,0.58µM*,5.2µM*,?,9.2µM*,4%
O=C1NC(=O)C(Cc2ccccc2)(Cc2ccccc2)C(=O)N1Cc1ccccc1,16µM*,?,?,i,?,-14%
CCCCN(C)C(=O)c1oc2ccc(S(=O)(=O)N3CCCCCC3)cc2c1C,2.6µM*,?,?,i,i,?
